In ChEMBL document CHEMBL3988442, “University of Dundee, Small-Polar-MMV Screening Library” (2021) one finds Percent Effect data, which are given here for 39 compounds.

This test addresses AMP-activated protein kinase, AMPK (Homo sapiens) (UniProt P54646+O43741+P54619+Q9UGJ0+Q9Y478+Q13131+Q9UGI9). The test can be described thus: AMP-dependent Kinase enzyme assay. An in vitro enzyme assay that detects ADP turnover that is directly proportional to AMPK activity. This uses naive AMPK that is activated during the assay with MK-8722. Type of test: functional. More on the design: scale not given: direction of the effect not stated beside the values. The following applies: 30 µM.
For the compound `COC(=O)c1ccoc1CN(C)CC(=O)NC1CCS(=O)(=O)C1` (centres undefined), the Percent Effect was -0.853%.

For `CC(CN(C)Cc1cccc(-n2cccn2)c1)C(F)(F)F` (centres undefined), the Percent Effect was -9.02%.

`CN(CC1(CO)CCCC1)c1nc2c(c(=O)[nH]1)Cc1ccccc1OC2`: the Percent Effect stood at 6.29%.

For `FC(F)(F)c1ccnc(N2CCC(c3nccn3CC3CC3)CC2)n1`, the Percent Effect worked out at 19.6%.

Consider `COc1cc(N(C)CCCn2nc(C)cc2C)ncn1`, for which the Percent Effect is 13.8%.

Consider `Cc1nc(CN(C)S(=O)(=O)c2ccccc2C(F)(F)F)no1`, for which the Percent Effect amounted to 4.4%.

As to `c1cncc(CNCCc2cccs2)c1`, the Percent Effect was -7.73%.

Turning to `CCC(NC(=O)c1cnc(N(C)C)nc1C)c1ccncc1` (centres undefined), the Percent Effect came to 0.963%.

Turning to `CN(Cc1nncn1C)C(=O)c1cc(COc2ccccc2F)[nH]n1`, the Percent Effect is -9.05%.

For the compound `Cc1ccccc1OCCn1cnc2oc(C)c(C(=O)O)c2c1=O`, the Percent Effect came to 14.5%.

As for `Cc1ccc(C(C)N(C)C(=O)c2ccc(=O)n(C)c2)s1` (centres undefined), the Percent Effect was found to be 3.36%.

`Cc1noc(CCCC(=O)N2CSCC2C(=O)NCC2CC2)n1` (centres undefined): the Percent Effect was -0.369%.

Consider `CCS(=O)(=O)NCC(=O)NC1(C)CCc2ccccc2C1` (centres undefined), for which the Percent Effect was -3.96%.

As to `c1csc(N2CCCN(c3ncnc4sccc34)CC2)n1`, the Percent Effect came out at 21.9%.

For the compound `Cc1cccc(C)c1NC(=O)NCC1CCCN(C2CCOCC2)C1` (centres undefined), the Percent Effect worked out at 5.67%.

On to `CN(C)c1cccc(C(=O)Nc2ccn(CCc3ccncc3)n2)c1`, for which the Percent Effect stood at 12.1%.

Consider `Cc1ccc(-c2ccccc2CC2(C(=O)NC(C)C)CCCNC2)cc1` (centres undefined), for which the Percent Effect was determined as 6.43%.

For the compound `CC(OCC1CC1)C(=O)NCCC(=O)Nc1ccccn1` (centres undefined), the Percent Effect turned out to be 12.4%.

As to `CN(CCSc1nncn1C(C)(C)C)c1ccccc1`, the Percent Effect amounted to 16.1%.

For the compound `Cc1ccc(-c2nc(CN3CCOCC3)no2)cc1N1CCNC1=O`, the Percent Effect came out at 7.88%.

Consider `COc1ccc(NC(=O)N2CCC(CSC)C2)cc1C` (centres undefined), for which the Percent Effect was -6.6%.

On to `OCCc1cc(C2CCCN2c2ncccn2)n[nH]1` (centres undefined), for which the Percent Effect was determined as 11.9%.

As to `Cc1cc(C)n(C2CN(c3nc(-c4ccncc4)nc4c3CCC4)C2)n1`, the Percent Effect turned out to be 2.99%.

As for `Cc1cc(CN2CCC(C3CCN(CCc4ccccc4)C3)CC2)[nH]n1` (centres undefined), the Percent Effect was -5.07%.

Regarding `COCc1c(Br)cccc1NC(=O)N(C)CCO`, the Percent Effect is -5.13%.

`Cc1ccc2nc(CNCCCOc3ccccc3)cc(O)c2c1`: the Percent Effect turned out to be 2.49%.

Turning to `O=C(NC1CCN(c2ccccc2OC(F)F)C1)c1cccnc1` (centres undefined), the Percent Effect is -0.669%.

As for `CCN(C)C[C@@H]1CN(Cc2cnc3c(S(C)(=O)=O)cnn3c2)C[C@@H]1CO`, the Percent Effect is -11.4%.

Consider `CO[C@H]1C[C@@H](O)C12CCN(C(=O)NCc1ccco1)CC2`, for which the Percent Effect is -2.57%.

Regarding `OCCC1(NCc2ccc(-n3cccn3)cc2)CCOCC1`, the Percent Effect is -4.22%.

Regarding `COc1ccc(S(=O)(=O)Nc2cccnc2-n2cncn2)c(C)c1`, the Percent Effect is -5.19%.

Regarding `CC(NCc1cccc(COC2CCCC2)c1)c1cnn(C)c1` (centres undefined), the Percent Effect turned out to be 3.6%.

As to `Cc1ccc(-c2cc(CS(=O)(=O)NC3CCCNC3=O)on2)cc1` (centres undefined), the Percent Effect came to 5.82%.

As to `CN(C)Cc1nc(C(=O)N2CCCC(COc3ccc(F)cc3)C2)cs1` (centres undefined), the Percent Effect stood at 8.59%.

Take `CN1CCOC(CNCC(=O)NCCCc2ccccc2)C1` (centres undefined): the Percent Effect was -10%.

`Cc1ccc(C)c(CC(=O)NC2CCCS(=O)(=O)C2)c1` (centres undefined): the Percent Effect was -5.26%.

On to `Cc1nc(O)cc(CN2C[C@H](NC(=O)C3CCCC3)[C@@H](C3CC3)C2)n1`, for which the Percent Effect is -1.66%.

For `Cc1nnc(NC(=O)NCCCN2CCC(C(N)=O)CC2)s1`, the Percent Effect was determined as 5.59%.

Turning to `CNC(=O)c1ccc(CN(C(C)C)C(C)C)o1`, the Percent Effect was -7.38%.
